This note sets out measurements from PubChem BioAssay (Tox21).

Values joined by “and” are separate entries in the source; they are usually repeats but may differ in a detail not shown here. Equal values may be shown once. Results filed as inconclusive are left out. Active and inactive are the calls of the source. Unless noted, calls follow the shape of the dose curve; as a rule, active = well fitted curve in the direction sought with a large enough effect in the repeat runs; inconclusive = weak or mixed curves; inactive = no such curve, though single readings can be large; an effect the other way counts as inactive or inconclusive.

Assay [1] can be described thus: qHTS assay to identify aromatase inhibitors - cell viability counter screen (AID 743084).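 Also: cells stimulated with testosterone during compound exposure; nearly all actives have a fitted effect of over 55% in size.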 A general note: qHTS replaces the single test concentration by a dilution series.
Assay [2] addresses Aryl hydrocarbon receptor (Homo sapiens) (UniProt P35869). The assay is described as follows: qHTS assay to identify small molecule that activate the aryl hydrocarbon receptor (AhR) signaling pathway (AID 743085). Also: nearly all actives have a fitted effect of over 15% in size.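 As to activation: HG2L7.5c1 human HepG2 liver cells with stably integrated DRE-driven firefly reporter; series mostly up to about 70 µM.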 In outline: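 Luminescence (ONE-Glo) from a dioxin-responsive-element luciferase reporter in HG2L7.5c1 HepG2 cells after 24 hr compound exposure at 37C; viability measured by CellTiter-Fluor fluorescence beforehand.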

Assay [3] in a line: qHTS assay to identify small molecule that activate the aryl hydrocarbon receptor (AhR) signaling pathway - cell viability counter screen (AID 743086). Also: nearly all actives have a fitted effect of over 45% in size. The method, boiled down:
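HepG2-AhR-luc (HG2L7.5c1) cells, 4000/well, treated 24 h at 37 C with compound; viability measured as CellTiter-Fluor fluorescence after 30 min in the same wells as the luciferase read.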

Assay [4] deals with Peroxisome proliferator-activated receptor gamma (Homo sapiens) (UniProt P37231). Description: qHTS assay to identify small molecule agonists of the peroxisome proliferator-activated receptor gamma (PPARg) signaling pathway (AID 743094; active = well fitted activation curve with a large enough effect in the signal ratio in the repeat runs, not every such curve was filed as active; the % refers to the signal ratio). The method, boiled down:
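Beta-lactamase FRET fluorescence was the read-out after a 1 h room-temperature substrate step, following 17 h compound treatment at 37C of HEK293H cells expressing a UAS-driven bla reporter responsive to PPARg.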

Assay [5] in a line: qHTS assay to identify small molecule antagonists of the peroxisome proliferator-activated receptor gamma (PPARg) signaling pathway - cell viability counter screen (AID 743194). Also: nearly all actives have a fitted effect of over 55% in size. In outline: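 Cytotoxicity counter screen in PPARg-bla HEK293H cells, same wells as reporter assay. Compounds plus 50 nM rosiglitazone (final) for 17 h at 37 C, then viability read by CellTiter-Glo luminescence.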

Assay [6] can be described thus: qHTS assay for small molecule agonists of the antioxidant response element (ARE) signaling pathway - cell viability counter screen (AID 743203; calls by dose curve; also: nearly all actives have a fitted effect of over 55% in size). In outline:
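HepG2 cells carrying ARE-driven beta-lactamase; 2,000 cells/well; 5 hrs plating; compound pinned from DMSO; 16 hrs 37C/5% CO2; CellTiter-Glo added; 30 min RT; luminescence.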

A short description of assay [7]: qHTS assay for small molecule activators of the heat shock response signaling pathway - cell viability counter screen (AID 743209). Also: nearly all actives have a fitted effect of over 50% in size. The method, boiled down:
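Luminescence from CellTiter-Glo, added after the beta-lactamase FRET read, gave the viability signal. Cells were HSE-bla HeLa treated with DMSO-dissolved compounds for 5 h at 37 C following overnight plating.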

Assay [8] is described as follows: qHTS assay for small molecule agonists of the antioxidant response element (ARE) signaling pathway (AID 743202; active = well fitted activation curve with a large enough effect in the signal ratio in the repeat runs, not every such curve was filed as active; the % refers to the signal ratio). The method, boiled down:
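Agonist mode reporter screen: HepG2 cells with ARE-controlled beta-lactamase are incubated with test compounds for 16 h at 37 C, and beta-lactamase activity is measured as fluorescence of cleaved B/G FRET substrate.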

Assay [9] deals with Peroxisome proliferator-activated receptor gamma (Homo sapiens) (UniProt P37231). The assay is described as follows: qHTS assay to identify small molecule antagonists of the peroxisome proliferator-activated receptor gamma (PPARg) signaling pathway (AID 743191; calls by dose curve; also: nearly all actives have a fitted effect of over 30% in size). The method, boiled down:
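GeneBLAzer PPARg UAS-bla HEK293H cells, 5 h post-plating, exposed to compounds 17 h at 37C. LiveBLAzer B/G FRET substrate added for 1 h at room temperature; beta-lactamase reporter read by fluorescence intensity.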

Assay [10] in a line: qHTS assay for small molecule activators of the heat shock response signaling pathway (AID 743210; active = well fitted activation curve with a large enough effect in the signal ratio in the repeat runs, with a control signal flat, not every such curve was filed as active; the % refers to the signal ratio;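 as to activation: HeLa cells with beta-lactamase reporter driven by heat shock elements; series mostly up to about 63 µM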). The method, boiled down:
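Quantitative high-throughput format using an engineered HeLa line in which heat shock response elements drive beta-lactamase; after 5 h with compound, cells received a B/G FRET substrate and fluorescence was read.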
Potency is read from the fitted curve at half-maximal effect.

Aryl hydrocarbon receptor (Homo sapiens), sequence (P35869 whole entry, looked up): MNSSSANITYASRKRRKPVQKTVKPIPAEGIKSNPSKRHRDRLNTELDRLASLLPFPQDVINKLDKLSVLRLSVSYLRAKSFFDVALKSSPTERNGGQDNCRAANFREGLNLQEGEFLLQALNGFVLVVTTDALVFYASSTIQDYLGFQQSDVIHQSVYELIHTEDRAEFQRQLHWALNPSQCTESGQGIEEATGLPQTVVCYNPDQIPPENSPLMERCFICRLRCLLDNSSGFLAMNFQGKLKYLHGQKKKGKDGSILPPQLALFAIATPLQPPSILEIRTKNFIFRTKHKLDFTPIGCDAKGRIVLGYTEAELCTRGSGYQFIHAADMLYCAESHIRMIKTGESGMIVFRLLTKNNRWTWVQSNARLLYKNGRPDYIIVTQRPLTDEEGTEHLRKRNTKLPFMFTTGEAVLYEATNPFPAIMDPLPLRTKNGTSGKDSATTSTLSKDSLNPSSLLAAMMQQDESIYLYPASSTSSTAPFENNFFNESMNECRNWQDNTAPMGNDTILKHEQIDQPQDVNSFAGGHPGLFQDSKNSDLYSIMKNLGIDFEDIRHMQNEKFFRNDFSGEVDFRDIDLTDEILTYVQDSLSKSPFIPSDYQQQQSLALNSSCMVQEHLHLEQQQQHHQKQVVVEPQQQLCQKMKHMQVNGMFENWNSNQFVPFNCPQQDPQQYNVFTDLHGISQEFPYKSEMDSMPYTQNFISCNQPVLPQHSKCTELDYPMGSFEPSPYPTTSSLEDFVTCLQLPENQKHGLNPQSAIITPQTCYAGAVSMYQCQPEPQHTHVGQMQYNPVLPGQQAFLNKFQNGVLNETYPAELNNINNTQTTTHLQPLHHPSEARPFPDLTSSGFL
Peroxisome proliferator-activated receptor gamma (Homo sapiens), sequence (P37231 whole entry, looked up): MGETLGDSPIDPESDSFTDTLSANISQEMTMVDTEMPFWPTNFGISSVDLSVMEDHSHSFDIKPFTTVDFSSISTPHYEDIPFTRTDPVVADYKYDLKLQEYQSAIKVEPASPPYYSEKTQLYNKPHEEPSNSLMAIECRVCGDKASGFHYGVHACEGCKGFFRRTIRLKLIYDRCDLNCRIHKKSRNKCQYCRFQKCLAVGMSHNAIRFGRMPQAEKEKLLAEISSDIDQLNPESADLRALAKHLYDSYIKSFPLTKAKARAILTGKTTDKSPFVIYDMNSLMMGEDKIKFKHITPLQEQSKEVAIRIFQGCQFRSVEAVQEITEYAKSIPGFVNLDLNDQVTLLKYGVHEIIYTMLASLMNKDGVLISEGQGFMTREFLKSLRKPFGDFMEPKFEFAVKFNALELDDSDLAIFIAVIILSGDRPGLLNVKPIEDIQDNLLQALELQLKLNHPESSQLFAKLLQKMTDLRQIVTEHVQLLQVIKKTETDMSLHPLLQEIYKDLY

Regarding `O=S(=O)(O)CCCN1CCOCC1`, the Potency result in assay [1], in assay [2], in assay [3], in assay [4], in [5] and in assay [6] was “inactive” each time. Further, in assay [7], the Potency entry is “inactive”.
For `CCCC(CC)CCCCCCCN` (stereo unspecified), the Potency result in assay [1], in assay [2], in assay [3], in assay [4], in assay [8] and in assay [7] was “inactive” in each case.
As to `CCN(CC)CCCN(c1ccccc1)C1Cc2ccccc2C1`, the Potency in assay [1] is 29.8 µM (active); in assay [3] it was 13.3 µM (active). For the same molecule, the Potency entry in assay [2], in [9], in assay [6], in [7] and in [10] was “inactive” throughout.
In the case of `CC(COC(=O)c1ccccc1)OC(=O)c1ccccc1` (stereo unspecified), the Potency entry in assay [1], in assay [2], in assay [3], in assay [4], in assay [6] and in [7] was “inactive” each time. For the same molecule, the Potency result in assay [10] is “inactive”.
`CCOC(=O)COc1ccc(C)cc1`: the Potency result in [1], in [2], in assay [3], in [4], in assay [5] and in [6] was “inactive” each time.
Consider `Cc1cccc(C)c1NC(=O)CN1CCN(CCCC(c2ccc(F)cc2)c2ccc(F)cc2)CC1`, for which the Potency entry in [1], in assay [2] and in assay [4] was “inactive” throughout. Further, the Potency in assay [3] is 11.4 µM (active); in [5], 26.6 µM (active).
Take `CCN=c1cc2oc3cc(NCC)c(C)cc3c(-c3ccccc3C(=O)OCC)c-2cc1C`: the Potency was 1.21 µM (active) and 1.93 µM (active) in assay [1]; 6.83 µM (active) and 7.7 µM (active) in assay [3]; 10.9 µM (active) and 6.92 µM (active) in assay [5]; 60.9 µM (active) and 30.6 µM (active) in assay [6]; 30.8 µM (active) and 19.5 µM (active) in assay [7]. In assay [2], the Potency entry is “inactive”.
`CC(O)C#CC(C)O` (stereo unspecified): the Potency in [1] is 30.3 µM (active); in assay [4], 54.4 µM (active); in assay [7] it was 21.7 µM (active). In addition, the Potency entry in assay [2] and in [3] was “inactive” in each case.
On to `O=C(O)CC(=O)O`, for which the Potency result in assay [1], in assay [2], in [3], in assay [4], in assay [9] and in assay [6] was “inactive” throughout. Moreover, the Potency result in assay [7] and in [10] was “inactive” throughout.
On to `CC1=C(/C=C/C(C)=C/C=C/C(C)=C/C(=O)Nc2ccc(O)cc2)C(C)(C)CCC1`, for which the Potency in [1] was 26.6 µM (active) and 28 µM (active); in [3], 28 µM (active); in assay [9] it was 71 µM (active); in assay [6], 44.4 µM (active); in [7], 20 µM (active) and 33.5 µM (active). Besides, the Potency result in [2] and in [5] was “inactive” throughout.
On to `CCCSS/C(CCO)=C(\C)N(C=O)Cc1cnc(C)nc1N`, for which the Potency result in assay [1], in assay [2], in [3], in [5], in [8] and in assay [6] was “inactive” each time. In assay [7], the Potency entry was “inactive”.
For the molecule `SCCCCCCCCS`, the Potency result in assay [1], in assay [2], in assay [3] and in assay [4] was “inactive” each time. Also, in assay [6], the Potency was 43.3 µM (active).
As to `CCN=C1C=CC(=C(c2ccc(N(CC)CC)cc2)c2ccc(N(CC)CC)cc2)c2ccccc21`, the Potency was 9.63 µM (active) in assay [1]; 24.2 µM (active) in assay [3]; 0.154 µM (active) in assay [5]; 5.42 µM (active) in assay [6]; 21.7 µM (active) in [7]. The Potency result in assay [2] is “inactive”.
Take `CCCCCCCCCCCC(=O)N(CC)CC`: the Potency result in [1], in [2], in assay [3], in assay [4], in [5] and in [8] was “inactive” throughout. In addition, the Potency entry in assay [6], in [7] and in [10] was “inactive” each time.
Regarding `Cn1cnc2ncnc(N)c21`, the Potency result in assay [1], in assay [2], in assay [3], in assay [4], in assay [5] and in [8] was “inactive” throughout. Moreover, the Potency result in assay [6], in assay [7] and in [10] was “inactive” throughout.
With `Cc1occc1SSc1ccoc1C`, the Potency is 43.3 µM (active) in [1] and 23.6 µM (active) in [10]. The Potency result in assay [2], in assay [3], in assay [4], in assay [9] and in [6] was “inactive” each time.
Turning to `CCCCCCCCCCCCCOP(=O)(O)O`, the Potency result in assay [1], in [2] and in assay [3] was “inactive” throughout. For the same molecule, the figures for the Potency in assay [5], in [6] and in [7] were 43.6 µM (active), 43.3 µM (active) and 34.7 µM (active), respectively.
As to `CC(C)N=C(N)/N=C(\N)Nc1ccc(Cl)cc1`, the Potency entry in assay [1], in [2], in [3], in [4], in assay [5] and in [6] was “inactive” each time. Moreover, the Potency result in assay [7] and in assay [10] was “inactive” throughout.
`CCCCN(CCCC)CCC(O)c1cc2c(Cl)cc(Cl)cc2c2cc(C(F)(F)F)ccc12` (stereo unspecified): the Potency entry in [1], in assay [2], in assay [3], in [4], in assay [6] and in [7] was “inactive” each time. For the same molecule, the Potency entry in assay [10] is “inactive”.
Take `CCO[Si](CCCSSSSCCC[Si](OCC)(OCC)OCC)(OCC)OCC`: the Potency result in assay [1], in assay [2], in assay [3], in assay [4], in assay [5] and in [8] was “inactive” each time. Besides, the Potency entry in assay [6], in [7] and in assay [10] was “inactive” throughout.
For `CCCCNc1c(C(=O)OCC)c(C)nc2c1cnn2CC`, the Potency result in [1], in [3], in assay [4], in assay [9], in assay [6] and in assay [7] was “inactive” each time. The Potency result in assay [10] was “inactive”. Moreover, the Potency in assay [2] is 4.73 µM (active).
As for `Oc1c(Br)cc(Br)c2cccnc12`, the Potency result in assay [1], in assay [3], in assay [4], in [6] and in [7] was “inactive” in each case. Besides, the Potency in [2] was 0.668 µM (active).
With `COc1cc(C(=O)NS(=O)(=O)c2ccccc2C)ccc1Cc1cn(C)c2ccc(NC(=O)OC3CCCC3)cc12`, the Potency entry in assay [1], in assay [3], in assay [6], in assay [7] and in assay [10] was “inactive” in each case. For the same molecule, the Potency in assay [2] was 26.6 µM (active); in assay [4] it was 0.169 µM (active); in assay [8], 29.8 µM (active).
With `CCCCCCCC/C=C\CCCCCCCC(=O)OCCOC(=O)CCCCCCC/C=C\CCCCCCCC`, the Potency entry in [1], in [2], in assay [3], in [4], in assay [5] and in assay [8] was “inactive” each time. For the same molecule, the Potency result in [6], in [7] and in assay [10] was “inactive” in each case.
For `CCN(CC)CCSC(=O)C(c1ccccc1)c1ccccc1`, the Potency result in [1], in [2], in [3], in assay [5], in assay [8] and in assay [6] was “inactive” in each case. The Potency result in [7] was “inactive”.
As to `C[C@@H]1CC[C@H]2C(C)(C)[C@H]3C[C@@]12CC[C@@]3(C)O`, the Potency entry in [1], in assay [2], in assay [3], in [4], in [8] and in assay [6] was “inactive” throughout.
